# Reference: PubChem BioAssay AID651717 (Broad Institute, 2012)
# Out of some 1,200 compounds screened, about 950 (79%) were called active. So high a share suggests a set chosen from earlier hits. Not all results are given here. Measured potencies and affinities stand elsewhere. Values without a mark were called inactive.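 The calls were made as follows: active = signal rises and fitted curve reaches 40% activity at or below the top valid tested dose, in every replicate test; inconclusive = replicate tests give mixed calls; inactive = the rest, including activity in the opposite direction.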
# Experiment: compounds raising Bmi1 reporter signal – mouse embryonic stem cells, luciferase, cherry-pick, esBAF inhibitor project, dose response (AID 651717);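 also: luciferase knocked into Bmi1 locus with EF-1a renilla as cell number control; rising ratio signals esBAF inhibition which derepresses Bmi1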
# Conditions: mESC Bmi1-luciferase reporter, firefly/renilla ratio, 24 h, active compounds read high; at 35 µM unless noted
row,Compound,max activity
1,Cc1ccc(S(=O)(=O)Nc2cccc3c2O[C@@H](CN(C)C(=O)Nc2ccc4c(c2)OCO4)[C@@H](C)CN([C@@H](C)CO)C3=O)cc1,-17.3%
2,CC(=O)N(C)c1ccc(NCc2cc(=O)oc3cc(C)c(O)cc23)cc1,19.2%
3,COc1ccc2cc(C(=O)c3ccccc3)c(=O)oc2c1,32.6% [at 4.2 µM]
4,C[C@@H]1CN([C@@H](C)CO)C(=O)c2cc(NC(=O)Nc3ccc4c(c3)OCO4)ccc2O[C@@H](C)CCCCO[C@@H]1CN(C)S(=O)(=O)c1cn(C)cn1,-11% [at 0.5 µM]
5,CC1CCN(c2ccc3c(c2)S(=O)(=O)c2cccc(C(=O)NCc4ccc(F)cc4)c2C3=O)CC1,27.9%
6,CN(C)c1ccc(C(=O)Nc2cccc(S(=O)(=O)N3CCCC3)c2)cc1,25% [at 16 µM]
7,CCC(SC1=Nc2ccccc2C2=NC(CC(C)C)C(=O)N12)C(=O)Nc1ccc2c(c1)OCO2 (configuration not stated),-19.3%
8,Cc1ccc(S(=O)(=O)N(C)C[C@H]2OCCCC[C@H](C)Oc3ccc(NC(=O)Nc4ccc5c(c4)OCO5)cc3C(=O)N([C@H](C)CO)C[C@H]2C)cc1,10.8% [at 16 µM]
9,C[C@H](CO)N1C[C@H](C)[C@@H](CN(C)C(=O)Nc2ccc3c(c2)OCO3)OCCCC[C@H](C)Oc2ccc(NC(=O)c3ccncc3)cc2C1=O,-9% [at 0.26 µM]
10,Cc1ccc(S(=O)(=O)Nc2cccc3c2O[C@H](CN(C)C(=O)Nc2ccc4c(c2)OCO4)[C@H](C)CN([C@H](C)CO)C3=O)cc1,-21.3%
11,C[C@H]1CN([C@@H](C)CO)C(=O)Cc2cc(NC(=O)Nc3ccc4c(c3)OCO4)ccc2O[C@@H]1CN(C)Cc1ccccc1,-4.95% [at 2.1 µM]
12,C[C@H]1CN([C@@H](C)CO)C(=O)Cc2cc(NC(=O)Nc3ccc4c(c3)OCO4)ccc2O[C@H]1CN(C)Cc1ccccc1,12.3% [at 8 µM]
13,CCn1c(=N)n(CC(=O)c2ccc(Br)s2)c2ccccc21,15.9%
14,CN(C)c1ccc(-c2nnn(Cc3ccccc3Br)n2)cc1,-12.5%
15,CCOC(=O)c1cc(-c2sc(NC(=O)c3ccccc3)nc2C)n(-c2ccc(Br)cc2)n1,24%
16,O=C(c1ccc2ccccc2c1O)N1CCCCC1,-23.4%
17,C[C@@H]1CN([C@@H](C)CO)C(=O)c2cc(NS(=O)(=O)c3ccc(F)cc3)ccc2O[C@H]1CN(C)C(=O)Nc1ccc2c(c1)OCO2,-5.95% [at 0.5 µM]
